# Data: the supplement of paper PMC8728848
# Many of the other results were omitted from the sample, so the strongest signals are more common in it than they were.
# Legend:
# Assay in all cases: glycan array binding signal (z-score within array); higher = stronger binding
# Conditions in all cases: glycan notation: IUPAC condensed, linker removed
# Gal(b1-6)Gal = biological target: Gal(b1-6)Gal
# Procedure, shortened: (§1)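 Glycan array data were curated from 3228 arrays in the Consortium for Functional Glycomics database and kept only where the protein sequence was available. Glycan names were converted to IUPAC-condensed notation, and columns mapping to the same glycan were averaged. The binding signal is a within-array Z-score, averaged across arrays of the same protein sequence at different concentrations or buffers and across linkers. Negative Z-scores can be read as non-binding.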
# Gal3S(b1-4)GlcNAc = biological target: Gal3S(b1-4)GlcNAc
# Procedure, shortened: as §1
# [1] = biological target: Gal3S(b1-4)[Fuc(a1-3)]Glc
# Procedure, shortened: as §1
# GalNAc(a1-3)GalNAc = biological target: GalNAc(a1-3)GalNAc
# Procedure, shortened: as §1
# [2] = biological target: GalNAc(b1-3)Gal(a1-4)Gal(b1-4)GlcNAc
# Procedure, shortened: as §1
# GalNAc(b1-4)GlcNAc = biological target: GalNAc(b1-4)GlcNAc
# Procedure, shortened: as §1
# GlcA(b1-3)GlcNAc = biological target: GlcA(b1-3)GlcNAc
# Procedure, shortened: as §1
# [3] = biological target: GlcNAc(b1-3)Gal(b1-4)GlcNAc(b1-2)Man(a1-3)[GlcNAc(b1-3)Gal(b1-4)GlcNAc(b1-2)Man(a1-6)]Man(b1-4)GlcNAc(b1-4)GlcNAc
# Procedure, shortened: as §1
# [4] = biological target: GlcNAc(b1-3)Gal(b1-4)GlcNAc(b1-3)Gal(b1-4)GlcNAc(b1-3)Gal(b1-4)GlcNAc(b1-2)Man(a1-3)[GlcNAc(b1-3)Gal(b1-4)GlcNAc(b1-3)Gal(b1-4)GlcNAc(b1-3)Gal(b1-4)GlcNAc(b1-2)Man(a1-6)]Man(b1-4)GlcNAc(b1-4)[Fuc(a1-6)]GlcNAc
# Procedure, shortened: as §1
# [5] = biological target: GlcNAc(b1-3)Gal(b1-4)GlcNAc(b1-3)Gal(b1-4)GlcNAc(b1-3)Gal(b1-4)GlcNAc(b1-3)Gal(b1-4)GlcNAc(b1-2)Man(a1-3)[GlcNAc(b1-3)Gal(b1-4)GlcNAc(b1-3)Gal(b1-4)GlcNAc(b1-3)Gal(b1-4)GlcNAc(b1-3)Gal(b1-4)GlcNAc(b1-2)Man(a1-6)]Man(b1-4)GlcNAc(b1-4)GlcNAc
# Procedure, shortened: as §1
# [6] = biological target: GlcNAc(b1-3)Gal(b1-4)GlcNAc(b1-3)Gal(b1-4)GlcNAc(b1-3)Gal(b1-4)GlcNAc(b1-3)Gal(b1-4)GlcNAc(b1-2)Man(a1-3)[GlcNAc(b1-3)Gal(b1-4)GlcNAc(b1-3)Gal(b1-4)GlcNAc(b1-3)Gal(b1-4)GlcNAc(b1-3)Gal(b1-4)GlcNAc(b1-2)Man(a1-6)]Man(b1-4)GlcNAc(b1-4)[Fuc(a1-6)]GlcNAc
# Procedure, shortened: as §1
# [7] = biological target: GlcNAc(b1-3)Gal(b1-4)GlcNAc(b1-3)Gal(b1-4)GlcNAc(b1-3)Gal(b1-4)GlcNAc(b1-3)Gal(b1-4)GlcNAc(b1-2)[GlcNAc(b1-3)Gal(b1-4)GlcNAc(b1-3)Gal(b1-4)GlcNAc(b1-3)Gal(b1-4)GlcNAc(b1-3)Gal(b1-4)GlcNAc(b1-6)]Man(a1-6)[GlcNAc(b1-3)Gal(b1-4)GlcNAc(b1-3)Gal(b1-4)GlcNAc(b1-3)Gal(b1-4)GlcNAc(b1-3)Gal(b1-4)GlcNAc(b1-2)Man(a1-3)]Man(b1-4)GlcNAc(b1-4)[Fuc(a1-6)]GlcNAc
# Procedure, shortened: as §1
# GlcNAc(b1-3)Man = biological target: GlcNAc(b1-3)Man
# Procedure, shortened: as §1
# MurNAc(b1-4)GlcNAc = biological target: MurNAc(b1-4)GlcNAc
# Procedure, shortened: as §1
# [8] = biological target: Neu5Ac(a2-3)Gal(b1-3)GalNAc(b1-4)[Neu5Ac(a2-8)Neu5Ac(a2-3)]Gal(b1-4)Glc
# Procedure, shortened: as §1
# [9] = biological target: Neu5Ac(a2-3)Gal(b1-4)GlcNAc(b1-2)Man(a1-3)[Neu5Ac(a2-3)Gal(b1-4)GlcNAc(b1-2)Man(a1-6)]Man(b1-4)GlcNAc(b1-4)GlcNAc
# Procedure, shortened: as §1
# [10] = biological target: Neu5Ac(a2-3)Gal(b1-4)GlcNAc(b1-3)Gal(b1-4)GlcNAc(b1-2)Man(a1-3)[Neu5Ac(a2-3)Gal(b1-4)GlcNAc(b1-3)Gal(b1-4)GlcNAc(b1-2)Man(a1-6)]Man(b1-4)GlcNAc(b1-4)GlcNAc
# Procedure, shortened: as §1
# [11] = biological target: Neu5Ac(a2-3)Gal(b1-4)GlcNAc(b1-3)Gal(b1-4)GlcNAc(b1-3)Gal(b1-4)GlcNAc(b1-2)Man(a1-3)[Neu5Ac(a2-3)Gal(b1-4)GlcNAc(b1-3)Gal(b1-4)GlcNAc(b1-3)Gal(b1-4)GlcNAc(b1-2)Man(a1-6)]GalNAc
# Procedure, shortened: as §1
# [12] = biological target: Neu5Ac(a2-3)Gal(b1-4)GlcNAc(b1-3)Gal(b1-4)GlcNAc(b1-6)[Gal(b1-3)]GalNAc
# Procedure, shortened: as §1
# [13] = biological target: Neu5Ac(a2-3)Gal(b1-4)[Fuc(a1-3)]GlcNAc(b1-6)[Gal(b1-3)]GalNAc
# Procedure, shortened: as §1
# [14] = biological target: Neu5Ac(a2-6)Gal(b1-4)GlcNAc(b1-2)Man(a1-3)[GlcNAc(b1-2)Man(a1-6)]Man(b1-4)GlcNAc(b1-4)GlcNAc
# Procedure, shortened: as §1
# [15] = biological target: Neu5Ac(a2-6)Gal(b1-4)GlcNAc(b1-2)Man(a1-3)[Neu5Ac(a2-3)Gal(b1-4)GlcNAc(b1-2)Man(a1-6)]Man(b1-4)GlcNAc(b1-4)GlcNAc
# Procedure, shortened: as §1
# [16] = biological target: Neu5Ac(a2-6)Gal(b1-4)GlcNAc(b1-2)[Neu5Ac(a2-6)Gal(b1-4)GlcNAc(b1-4)]Man(a1-3)[GlcNAc(b1-4)][Neu5Ac(a2-6)Gal(b1-4)GlcNAc(b1-2)[Neu5Ac(a2-6)Gal(b1-4)GlcNAc(b1-6)]Man(a1-6)]Man(b1-4)GlcNAc(b1-4)GlcNAc
# Procedure, shortened: as §1
# [17] = biological target: Neu5Ac(a2-6)Gal(b1-4)GlcNAc(b1-3)Gal(b1-4)GlcNAc(b1-3)Gal(b1-4)GlcNAc(b1-2)Man(a1-3)[Neu5Ac(a2-6)Gal(b1-4)GlcNAc(b1-3)Gal(b1-4)GlcNAc(b1-3)Gal(b1-4)GlcNAc(b1-2)Man(a1-6)]GalNAc
# Procedure, shortened: as §1
# [18] = biological target: Neu5Ac(a2-6)Gal(b1-4)GlcNAc6S
# Procedure, shortened: as §1
# [19] = biological target: Neu5Ac(a2-6)GalNAc(b1-4)GlcNAc6S
# Procedure, shortened: as §1
# [20] = biological target: Neu5Gc(a2-8)Neu5Ac(a2-3)Gal(b1-4)GlcNAc
# Procedure, shortened: as §1
binder,measurement,setting,value
"GST-Gap1 (Streptococcus parasanguinis), A1C3L5 (protein) MFYFVPSWYNGQRQWYYDTPWWFRVKNRMTFDDSVNQVKMFLQGQEEIGLMILNYQPQLRYFLHKQNIFGIYYWSFFDDIQNITRSYTKIIHLKDLNWPEGCEFLYSPFAVVVRLKGEIFAIVNYAEDGNLHSVSFQKNGKVTKDYIFDDRGFLSSILYYDIDERPLYQDYLNINGVWQVREFLKKENDPTPILMINDFSDQTFSKKYYNGWEELIKERLAIFQNNHVENEDVFVLASDTQHNQLVSSIFKEHRKIYSFFGNRFNLENLGQDRISINDATFLVVDTEKNEELLRKTCENLVFKSIPIVRLSPFDSRLRLGHSQTVKEQIIYFHIDNIELDELYSVIAIILELMTLHLDIELRIVTFRQDFQLDLLKTWIIDFIKTNHFEDLLFKQISEGENEIEDEGEIELSRIAMECFTNENQIIKCLDTARLVIDLGIEPDLYTQIASISAGIPQINRVSSDYVIHQKNGLVISDISKLSSAIEFYFDGLFNWNEALIYAVRKMSDYTSGKILKQWKGMLKKK",glycan array binding signal (z-score),Gal(b1-6)Gal,0.538
same,glycan array binding signal (z-score),Gal3S(b1-4)GlcNAc,0.12
same,glycan array binding signal (z-score),[1],-0.553
same,glycan array binding signal (z-score),GalNAc(a1-3)GalNAc,-0.202
same,glycan array binding signal (z-score),[2],0.159
same,glycan array binding signal (z-score),GalNAc(b1-4)GlcNAc,-0.452
same,glycan array binding signal (z-score),GlcA(b1-3)GlcNAc,5.69
same,glycan array binding signal (z-score),[3],0.668
same,glycan array binding signal (z-score),[4],2.14
same,glycan array binding signal (z-score),[5],0.361
same,glycan array binding signal (z-score),[6],-0.16
same,glycan array binding signal (z-score),[7],0.811
same,glycan array binding signal (z-score),GlcNAc(b1-3)Man,-0.28
same,glycan array binding signal (z-score),MurNAc(b1-4)GlcNAc,-0.969
same,glycan array binding signal (z-score),[8],0.39
same,glycan array binding signal (z-score),[9],-1.31
same,glycan array binding signal (z-score),[10],2.28
same,glycan array binding signal (z-score),[11],2.15
same,glycan array binding signal (z-score),[12],-0.747
same,glycan array binding signal (z-score),[13],1.35
same,glycan array binding signal (z-score),[14],-0.335
same,glycan array binding signal (z-score),[15],0.84
same,glycan array binding signal (z-score),[16],-0.54
same,glycan array binding signal (z-score),[17],2.53
same,glycan array binding signal (z-score),[18],0.323
same,glycan array binding signal (z-score),[19],-0.037
same,glycan array binding signal (z-score),[20],-0.655
